Data taken from PubChem BioAssay AID1240 (Sanford-Burnham Center for Chemical Genomics, 2008).
Out of some 50,000 compounds screened, about 800 (1.6%) showed an effect of 50% or more. Only a selection was taken, and strong results are over-represented in it overall.

Molecular target: Bcl-2-like protein 10 (Homo sapiens) (UniProt Q9HD36)
Experiment: Phenotype converters, Bcl-B/TR3 peptide binding displacement, primary biochemical FP (AID 1240);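 also: 0% = Bcl-B with tracer peptide and DMSO and 100% = tracer peptide lacking Bcl-B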
Conditions: GST-Bcl-B / FITC-TR3 peptide fluorescence polarization; stronger effect = higher value; compound at 3.75 mg/L

Sequence of Bcl-2-like protein 10 (Homo sapiens) (Q9HD36 whole entry, looked up): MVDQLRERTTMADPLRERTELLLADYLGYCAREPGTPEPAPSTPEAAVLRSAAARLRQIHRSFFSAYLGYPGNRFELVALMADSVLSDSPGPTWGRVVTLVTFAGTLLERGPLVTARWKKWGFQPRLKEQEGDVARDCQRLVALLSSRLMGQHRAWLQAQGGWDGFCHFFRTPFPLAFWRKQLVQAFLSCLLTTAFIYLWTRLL

| SMILES | displacement [%] |
| --- | --- |
| CC(C)c1ccc(N2C(=O)NC(=O)/C(=C/c3ccc(O)c(O)c3)C2=O)cc1 | -20.3 |
| CC(=O)NC1=NC(=O)/C(=C/c2cc(C)n(-c3ccc(C(=O)O)cc3)c2C)S1 | -89.7 |
| CCOc1ccc(C(=O)Nc2ccc3c4c(cccc24)CC3)cc1[N+](=O)[O-] | 14.7 |
| N#C/C(=C/c1ccc(-c2cc(Cl)ccc2Cl)o1)C(=O)O | 2 |
| CC1=C(C#N)c2nc(N)c(C#N)c(C)c2/C1=C\c1cc([N+](=O)[O-])ccc1Cl | 0.6 |
| CCOC(=O)COc1ccc2cc(-c3nc4ccccc4o3)c(=O)oc2c1 | 8.8 |
| O=C1NC(=O)N(c2ccccc2)C(=O)/C1=C\c1ccc(-c2ccccc2Cl)o1 | 42.6 |
| O=C(Cc1ccc([N+](=O)[O-])cc1)NCc1ccccn1 | 14.1 |
| CCc1ccccc1NC(=O)/C(C#N)=C/c1cn(CC(=O)Nc2ccccc2)c2ccccc12 | -26.1 |
| Cc1ccsc1/C=C1/SC(N2CCCC2)=NC1=O | 1.4 |
| COc1ccc(C(=O)N2CCN(c3cccc(C)c3C)CC2)c(OC)c1 | -4.4 |
| COc1ccc(C(=O)N=Nc2c(O)[nH]c3c(C)cc([N+](=O)[O-])cc23)cc1 | 115 |
| CC1=C(C(=O)Nc2ccc(C)cc2)C(c2ccc([N+](=O)[O-])cc2)NC(=O)N1 (stereo not drawn) | -3.6 |
| COCCNCCOc1c(C)cc(Cl)cc1C | 7.2 |
| CN1C(=O)C(=Cc2ccc(-c3cccc(Cl)c3Cl)o2)C(=O)N(C)C1=O | 4.6 |
| CCOC(=O)C1=C(O)/C(=C/c2ccc(OCC)cc2)SC1=Nc1ccc([N+](=O)[O-])cc1 | 122 |
| COC(=O)c1sccc1NC(=O)c1cc(-c2ccccc2Cl)nc2ccccc12 | 22.7 |
| Cc1cc([N+](=O)[O-])nn1C(=O)c1nn(C)cc1Br | 0.4 |
| COc1ccc(-c2nc3cc(N)ccc3o2)cc1OC | 2.7 |
| Cc1cc(C)c(NC(=O)c2ccccc2[N+](=O)[O-])c(C)c1 | 13.5 |
| COc1ccc(Cn2c(O)c(/C=C3\C=CC=N3)c(=O)[nH]c2=O)cc1 | 12.5 |
| CN1CCN(Cc2c(O)ccc3cc(-c4ccccn4)c(=O)oc23)CC1 | 25.9 |

| SMILES | displacement [%] |
| --- | --- |
| COc1ccc(/C=C/C(=O)NCc2ccc(C)cc2)cc1OC | 9.4 |
| Cc1cccc(NC(=O)/C(C#N)=C/c2cn(CC(=O)Nc3ccccc3)c3ccccc23)c1C | -60.5 |
| Cc1cc(Br)ccc1NC(=O)c1ccc(C)c([N+](=O)[O-])c1 | 8.6 |
| O=C(/C=C/c1ccc(-c2cccc(Br)c2)o1)c1ccco1 | 11.8 |
| Cc1ccc2nc(/C(C#N)=C/c3cc(Br)ccc3OCc3ccccc3)[nH]c2c1 | -2.3 |
| COc1ccc(OC)c(NC(=O)CN(c2cc(Cl)cc(Cl)c2)S(C)(=O)=O)c1 | -2.6 |
| O=C(CSc1nc2sc3c(c2c(=O)[nH]1)CCCC3)NCc1ccco1 | 59.8 |
| O=C1/C(=C/c2cccc(Br)c2)SC(=S)N1Cc1ccco1 | 3.6 |
| Cc1cc(NCCCO)n2c(nc3ccccc32)c1C#N | 160 |
| Cc1ccc2c(nc3s/c(=C\c4cccc(Cl)c4Cl)c(=O)n32)c1C | -9.5 |
| CCOc1ccc(/C=C2/C(=O)NC(=O)N(c3ccc(C)cc3)C2=O)cc1 | -9.7 |
| COCCCNC(=O)c1ccc(C(=O)NCCCOC)cc1 | -6.5 |
| CCOc1c(Br)cc(/C=C2/C(=O)N(c3ccccc3)N=C2C)cc1OC | -0.6 |
| CC(C)CN1C(=O)c2ccc(C(=O)Nc3ccc(Br)cc3C(=O)O)cc2C1=O | -12.5 |
| CC(C)OC(=O)c1c(-c2ccc(F)cc2)csc1N | 1.3 |
| O=C(N/N=C/c1cccnc1)/C(=C\c1cccs1)NC(=O)c1ccccc1 | -9.3 |
| Cc1ccc(-n2nc3cc(C)c(NC(=O)c4cccc(Cl)c4)cc3n2)cc1 | -4.2 |
| O=C1CC(c2ccccc2)CC(O)=C1C=Nc1ccc(F)cc1 (stereo not drawn) | -1.2 |
| CN(C)c1ccc(-c2ncnn2-c2sc3c(c2C#N)CCCC3)cc1 | 3.1 |
| CC(=O)C(C(C)=O)c1cc(NS(=O)(=O)c2ccc(C)cc2)c2ccccc2c1O | 3.6 |
| CCOc1ccc(Br)cc1C=Nc1c(C)n(C)n(-c2ccccc2)c1=O | -1.8 |
| COc1cc(C(=O)Oc2ccc(Cl)cc2C)cc(OC)c1OC | 2.1 |

| SMILES | displacement [%] |
| --- | --- |
| COc1cc(C=O)ccc1OC(C)c1ccccc1 (stereo not drawn) | 1.1 |
| COc1ccc(-c2csc(/C(C#N)=C/c3ccc(C)o3)n2)cc1OC | -31.7 |
| Cc1ccc(S(=O)(=O)NCCOc2ccccc2Cl)cc1[N+](=O)[O-] | 13 |
| COc1ccc(N2C(=O)NC(=O)/C(=C\c3cc(C)n(-c4ccc(N5CCOCC5)cc4)c3C)C2=O)cc1 | 15.9 |
| CCOC(=O)C(Cc1cc(C)c(CC(C(=O)OCC)C(=O)OCC)cc1C)C(=O)OCC | -8.7 |
| COC(=O)c1ccccc1P(C)(C)=O | 1 |
| N#C/C(=C\c1c[nH]c2ccccc12)C(=O)Nc1ccc(F)cc1 | 15.3 |
| Cc1ccc(C(=O)Nc2ccc(N3CCOCC3)cc2)cc1C | 0.3 |
| CN(C)c1ccc(/C=C/c2nc3ccccc3c(=O)n2-c2cccc3ccccc23)cc1 | 105 |
| O=C(/C=C/c1ccc(-c2ccc(Cl)cc2Cl)o1)Nc1ccc(N2CCOCC2)cc1 | 83 |
| Fc1ccc(/C=N/Nc2nnc(-c3ccccc3)c(-c3ccccc3)n2)cc1 | 5.2 |
| CCOc1ccccc1NC(=O)c1cc(C(=O)OC)cc([N+](=O)[O-])c1 | -7.1 |
| O=C(COc1ccc2ccccc2c1)Nc1cc([N+](=O)[O-])ccc1F | 29.5 |
| Cc1ccc(S(=O)(=O)Nc2ccccc2C(=O)Nc2ccccc2)cc1 | 9.6 |
| CCOC(=O)c1c(NC(=S)NC(=O)/C=C/c2ccco2)sc(C)c1C | 23.9 |
| O=C(Nc1cccc(NC(=O)c2ccc(Cl)cc2Cl)c1)c1ccc(-c2ccc([N+](=O)[O-])cc2)o1 | 106 |
| CC(C)N(Cc1ccccc1)S(=O)(=O)c1ccc(F)cc1 | 12.3 |
| O=[N+]([O-])c1cnc(-c2ccccc2)nc1 | -3.2 |
| Cc1ccc(OCC(=O)N/N=C\c2ccc(-c3ccc(Cl)cc3)o2)cc1 | 38.4 |
| COc1ccc(OC)c(/C=C2\NC(=S)N(c3ccccc3)C2=O)c1 | 62.3 |
| COc1cccc(C(=O)N2N=C(c3cccnc3)CC2(O)C(F)(F)F)c1 (stereo not drawn) | -2.9 |
| CN(C)c1cccc2c(C(NS(=O)(=O)c3ccccc3)C(Cl)(Cl)Cl)ccc(N(C)C)c12 (stereo not drawn) | 144 |

| SMILES | displacement [%] |
| --- | --- |
| Cc1ccc(S(=O)(=O)Nc2ccc(S(=O)(=O)N3CCCCC3)cc2)cc1[N+](=O)[O-] | -4 |
| CN1C(=O)C(=Cc2ccc(-c3ccc(Cl)c(C(=O)O)c3)o2)C(=O)N(C)C1=O | 14.5 |
| O=C1N/C(=N/N=C/c2ccccc2O)SC1Cc1ccccc1 (stereo not drawn) | 1.4 |
| O=[N+]([O-])c1cccc(S(=O)(=O)NCc2ccccc2)c1 | -3.3 |
| CCOc1cc(/C=C2/SC(=S)N(C)C2=O)ccc1OS(=O)(=O)c1ccc(C)cc1 | -1.9 |
| C=CCOc1ccccc1/C=C1\N=C(c2ccc(C)cc2)OC1=O | -2.1 |
| O=C(Nc1sc2c(c1C(=O)N1CCCCC1)CCCCC2)c1ccc([N+](=O)[O-])cc1 | -2.1 |
| O=S(=O)(Nc1ccc(SC(F)F)cc1)c1cccc2cccnc12 | 1.7 |
| O=C(N(c1cccc2ccccc12)C1C=CS(=O)(=O)C1)C(F)(F)F (stereo not drawn) | 66 |
| O=c1[nH]c(=O)n(-c2cccc(Br)c2)c(O)c1/C=C1\C=Nc2ccccc21 | 33.4 |
| O=C(Nc1ccc(Cl)cn1)c1ccc(-c2ccc([N+](=O)[O-])cc2)o1 | 13.9 |
| CCOc1ccccc1NC(=S)NCc1ccccc1 | 3.9 |
| O=C1OC(c2ccccc2F)=N/C1=C\c1ccc2c(c1)OCO2 | 80 |
| COc1ccc(NC(=O)C/C(C)=N/NC(=O)c2cnccn2)cc1 | -21.6 |
| COc1ccc(N2C(=O)NC(=O)/C(=C/c3ccc(I)o3)C2=O)cc1 | 3.6 |
| Brc1ccc(C=NN2CCN(Cc3ccccc3)CC2)cc1 | -17.6 |
| CC(=O)NC1=NC(=O)/C(=C\c2ccc(N(C)C)c(Br)c2)S1 | -39.2 |
| O=C1NC(=S)N/C1=C\c1ccc(Oc2ccc([N+](=O)[O-])cn2)cc1 | 101 |
| Cc1ccccc1NC(=O)C1CC(=O)N(c2ccccc2)C1 (stereo not drawn) | 6.2 |
| Cc1ccc(N2C(=O)NC(=O)/C(=C/c3cccc(Cl)c3)C2=O)cc1 | -8.8 |
| Cc1ccc(N2C(=O)C(=O)/C(=C(/O)c3ccccc3)C2c2ccc(O)cc2)cc1Cl (stereo not drawn) | -3.5 |
| Cn1c(=O)c(-c2ccccc2N)nc2cc3ccccc3cc21 | 33.6 |

| SMILES | displacement [%] |
| --- | --- |
| N/C(Cc1cccc2ccccc12)=N\OC(=O)c1cccs1 | 98.4 |
| CCC1=NN2C(=N)/C(=C/c3ccc(OC)c(OC)c3)C(=O)N=C2S1 | -1.4 |
| CCOC(=O)c1nc(NC(=O)/C=C/c2ccco2)sc1C | 73.7 |
| N#C/C(=C(/O)C(Cl)(Cl)Cl)c1nc2ccccc2[nH]1 | -5.5 |
| COc1ccc(-c2ccc(/C=C/C(=O)c3ccc(Cl)cc3)o2)cc1 | -16.7 |
| CCOC(=O)C1=C(O)/C(=C/c2ccc(O)c(OCC)c2)SC1=Nc1ccc([N+](=O)[O-])cc1 | -5.5 |
| Cc1cc(/C=C2/NC(=O)NC2=O)c(-c2ccccc2)n1-c1ccccc1 | -5.1 |
| O=C(NC1=Nc2cccc3cccc1c23)c1cccc(C(F)(F)F)c1 | 62.1 |
| Cc1cc(C=C2C(=O)NC(=S)NC2=O)c(-c2ccccc2)n1-c1ccccc1 | 162 |
| CCOC(=O)c1c(-c2ccccc2)oc2ccc(O)c(CN3CCCC(C)C3)c12 (stereo not drawn) | 11 |
| COc1ccc(-c2nc3ccccc3o2)cc1NC(=O)c1ccc(Br)o1 | 63 |
| O=C1OC(c2ccc(NC(=O)C(F)(F)F)cc2)(c2ccc(NC(=O)C(F)(F)F)cc2)c2ccccc21 | 4.8 |
| CCOC(=O)C1=C(O)CSC1=Nc1ccc([N+](=O)[O-])cc1 | 112 |
| COc1ccc(/C=C2/SC(=S)NC2=O)cc1OCc1ccc(Cl)cc1 | 4.2 |
| O=c1oc2ccc(Br)cc2cc1-c1csc(-c2cc3cc([N+](=O)[O-])ccc3oc2=O)n1 | -5.4 |
| Cc1cc(C)c2oc(-c3ccc(NC(=O)c4cccc([N+](=O)[O-])c4C)cc3)nc2c1 | -3.8 |
| CCN1C(=O)c2cccc3c(NC(=O)c4ccc(S(=O)(=O)N(C)C)cc4)ccc1c23 | 84.1 |
| O=C(CSc1nc2ccccc2s1)Nc1ncccn1 | 57.1 |
| COC(=O)c1ccccc1-c1ccc(/C=C2/SC(=S)N(CC(=O)O)C2=O)o1 | 5.3 |
| CCOn1c(=O)c(-c2cccs2)[n+]([O-])c2ccccc21 | 121 |
